Screening results as filed in PubChem.
In the library only some 21% were active in any assay of this set; here they are far more common.
AMA1 RON2 block: qHTS for Inhibitors of AMA1-RON; Towards Development of Antimalarial Drug Lead: Primary Screen. Potency, µM (titrated, usually from 58.2 µM), for inactives: at the top dose activity change, negative = inhibition, actives largely listed as inhibitors. Plasmodium falciparum AMA1 (3D7) - RON2 peptide interaction. 0.2% of 360,000 active. AID 720542, 2013. AlphaScreen AMA1-biotinylated RON2 peptide binding;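 note: potency is the fitted concentration of half-maximal effect; 0% = vehicle wells and -100% = peptide control; nearly all actives have a fitted effect of over 45% in size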
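AMA1 (3D7) with his tag at 25 nM final met compounds first, then biotinylated RON2 peptide at 25 nM; detection used donor plus acceptor beads, 10 µg/mL apiece, read by AlphaScreen after 30 min at room temperature.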
Pf growth 96h: Primary qHTS for delayed death inhibitors of the malarial parasite plastid, 96 hour incubation; 6.9% of 320,000 active; Potency, µM (titrated, usually from 28.7 µM), without a hit: top-dose activity change, negative = inhibition, most hits filed as inhibitors; AID 504834, 2011; P. falciparum luciferase reporter growth, 96 h; note: potency is the fitted concentration of half-maximal effect; % is set by controls: 0 for no effect and ±100 for the full control effect
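Two-generation exposure (96 h) targets delayed-death phenotype. Reporter parasites carrying integrated firefly luciferase, in red cells at 2% hematocrit and 0.05% parasitemia final, kept at 37 C, 5% CO2; luminescence loss indicates inhibition.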
Shiga inhibitor: A qHTS for Small Molecule Inhibitors of Shiga Toxin; Vero cells, Shiga toxin protein synthesis inhibition reporter; inhibition, % at 38.7 µM; 9.2% of 290,000 active; AID 2315, 2010; in the data active = inhibition mostly above about 28%, no sharp cut-off; inactive = mostly below about 43%; note: 0% is about no effect
HCV inhibitor: qHTS Assay for Inhibitors of Hepatitis C Virus (HCV) | Huh7.5.1 HCVcc-Cre infection, luciferase reporter, 44 h | Potency, µM (titrated, usually from 41.8 µM), inactives show top-dose activity change, negative = inhibition, most hits filed as inhibitors | 3.4% of 340,000 active; note: potency is the fitted concentration of half-maximal effect; % is set by controls: 0 for no effect and ±100 for the full control effect
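Cells seeded at 1,000/well and cultured 4 h, then compounds added followed by HCVcc-Cre virus (~0.5 moi). After 44 h further culture, luciferase substrate was added, plates held 15 min at room temperature, and luminescence read for 15 sec.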
Cycloheximide cs: Cycloheximide Counterscreen for Small Molecule Inhibitors of Shiga Toxin; cell reporter, cycloheximide protein synthesis inhibition counterscreen; max response, %; 12% of 300,000 active; in the data active = max response mostly above about 13%, no sharp cut-off; inactive = mostly below about 14%; note: read at 38.3 µM for the half of the compounds with a filed dose; 0% is about no effect
Pf growth 48h: Primary qHTS for delayed death inhibitors of the malarial parasite plastid, 48 hour incubation. P. falciparum luciferase growth in erythrocytes, 48 h. Potency, µM (titrated, usually from 28.7 µM), inactives show at the top dose activity change, negative = inhibition, usual class: inhibitors. 5.9% of 310,000 active. AID 504832, 2011; note: potency is the fitted concentration of half-maximal effect; % is set by controls: 0 for no effect and ±100 for the full control effect
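Luciferase-expressing P. falciparum in infected erythrocytes (2% hematocrit, 0.1% parasitemia final) in RPMI 1640/0.5% Albumax were exposed to compound for 48 hours at 37 C, 5% CO2; growth read as luminescence.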
The depositor's hits bear a star; ? = inconclusive; . = no result shown; + = active, no number; [ ] = another dose, or the depositor's remark. Unless noted, calls come from the whole dose curve; as a rule, active = well fitted curve in the direction sought with a large enough effect; inconclusive = small, poorly fitted or top-dose-only effect, or another doubt; inactive = no such curve, though single readings can be large; an effect the other way counts as inactive or inconclusive.

SMILES	AMA1 RON2 block	Pf growth 96h	Shiga inhibitor	HCV inhibitor	Cycloheximide cs	Pf growth 48h
CCC(C)Nc1nc(-c2c[nH]c3ccccc23)cs1 (stereo unspecified)	-10%	?	15	?	31*	8.3µM*
Cc1ccc2cc(CN(c3cccc(C)c3C)S(=O)(=O)c3ccccc3)c(=O)[nH]c2c1	4%	15%	-4	?	-5	?
COc1ccc([C@H]2C[C@@H](n3cc(COC(=O)c4ccccc4)nn3)[C@H](O)CN2Cc2cccs2)cc1	-4%	.	.	.	.	.
Cc1sc(NC(=O)CN2C(=O)NC3(CCCC3)C2=O)nc1-c1ccc(F)cc1	17%	0%	.	?	.	-10%
Cc1cc(N2CCCC2=O)cc(C)c1S(=O)(=O)NCCOc1ccc(C(C)(C)C)cc1	-5%	?	0	11µM*	-5	13µM*
Cc1cc(C(=O)Nc2ccc3c(c2)OCCO3)c(C)o1	-9%	.	68*	-12%	28*	150%
O=c1c(S(=O)(=O)c2ccc(Cl)cc2)cn(Cc2ccccc2)c2ccc(F)cc12	16%	12µM*	-10	-20%	-4	?
CC1=NN(c2cccc(C(=O)O)c2)C(=O)/C1=C\C=C/c1ccccc1	11%	-11%	+	?	80*	?
Cc1cccc2nc(COc3ccc(-c4ccccc4)cc3)cn12	.	32%	85*	.	43*	38%
COc1cc(OC)cc(C(=O)NNC(=O)C2CCC2)c1	28%	.	.	.	.	.
O=c1/c(=C/c2ccc(O)c([N+](=O)[O-])c2)sc2nc3ccccc3n12	-3%	?	94*	5%	33*	11%
CN1C[C@H](C(=O)NC2(C)OC3(O)[C@@H]4CCCN4C(=O)[C@H](Cc4ccccc4)N3C2=O)CC2c3cccc4[nH]cc(c34)C[C@H]21 (stereo partly specified)	-17%	.	.	13%	.	.
N#Cc1ccc(N/N=C/c2cn(-c3ccccc3)nc2-c2ccccc2)c([N+](=O)[O-])c1	-3%	0.52µM*	10	6%	-2	?
COc1ccc(OC)c(/C=C(\C)C(=O)c2c(C)cc(C)[nH]c2=O)c1	-4%	.	.	-20%	.	.
Cc1cc(C)n(-c2ccc(C(=O)Nc3ccc(S(=O)(=O)N(C)C)cc3)cc2)n1	-14%	?	-10	?	-6	15µM*
COc1ccccc1/C=C/C(=O)/C=C/c1ccccc1O	-10%	?	139*	?	99*	?
O=C(NCCC1=CCCCC1)c1cnccn1	20%	.	42	17%	20*	111%
CCOC(=O)Nc1ccc(Cc2ccncc2)cc1	-11%	?	29	?	26*	34%
COc1cc(/C=C2/C(=N)N3C(=NC2=O)SN=C3S(C)(=O)=O)ccc1OS(=O)(=O)c1ccccc1	.	?	45*	.	8	-8%
COc1ccc(OC)c(NC(=O)COC(=O)CNC(=O)c2ccc(OC)c(OC)c2)c1	-4%	-2%	-18	12%	-5	.
CC(=O)N1c2ccc(S(=O)(=O)N3CCCC3)cc2CC1C(=O)NCc1ccccc1F (stereo unspecified)	-8%	?	-2	6%	-1	-5%
C=CCn1c(SCC(=O)Nc2ccccc2OC)nc2c([nH]c3ccccc32)c1=O	10%	4.1µM*	8	-13%	-2	?
CCC(C)NS(=O)(=O)c1ccc(NC(=O)C2CCN(C(=O)c3ccco3)CC2)cc1 (stereo unspecified)	3%	-1%	-17	?	-3	-4%
Cc1nnc(-c2cccc(Br)c2)c2cn(-c3ccccc3)nc12	-16%	13%[5.75 µM]	-6	?	-2	11%
O=C(CNCCO)N1N=C(c2cccs2)CC1c1cccs1 (stereo unspecified)	57%	-30%	28	8%	-1	55%
SMILES	AMA1 RON2 block	Pf growth 96h	Shiga inhibitor	HCV inhibitor	Cycloheximide cs	Pf growth 48h
CN1C(=O)[C@H]2[C@@H](/C=C/c3ccccc3)N3C(=O)CN(Cc4ccccn4)C(=O)[C@@]3(C)[C@H]2C1=O	37%	35%	2	3%	1	2%
O=C(COc1ccc(S(=O)(=O)NC2CCCCC2)cc1)N1CCN(c2cccc(Cl)c2)CC1	-11%	.	21	7.1µM*	0	?
CC1CCCC2(C1)NC(=S)N(c1ccccc1)N2 (stereo unspecified)	3%	66%	28	9%	28*	39%
COc1ccc(P2(=O)Nc3ccccc3N2)cc1	1%	-16%	41	-13%	36*	43%
CCCCNC(=O)c1cc2ccccc2s1	-1%	-22%	71*	?	38*	67%
CCOC(=O)c1c(C)nc(-c2ccccc2)nc1NC(C)=O	33%	?	85	-24%	17	134%
O=C(CCc1ccc(S(=O)(=O)N2CCOCC2)cc1)Nc1ccc(N2CCOCC2)cc1	12%	?	-6	-4%	1	?
Cc1ccc(C)c(CC(=O)N2CCCC(c3cc(C(=O)Nc4ccccc4Cl)no3)C2)c1 (stereo unspecified)	7%	.	.	.	.	.
COC(=O)CC1C(=O)NCCN1C(=O)c1cc([N+](=O)[O-])ccc1Cl (stereo unspecified)	-15%	-7%	-3	?	-2	29%
O=[N+]([O-])c1ccc2c(c1)ncn2CCc1ccccc1	1%	0.52µM*	3	10%	-2	?
Cc1ccc(OCC(=O)c2cc(C)n(C3CC3)c2C)c([N+](=O)[O-])n1	-13%	?	-4	-5%	0	13%
COc1ccc2c(c1)[C@H]1[C@H](CO2)[C@H](c2ccccc2)[C@]2(C)C(=O)Nc3cc(OC)c(OC)cc3C(=O)N12	-8%	?	.	10µM*	.	9.3µM*
COC(=O)C(C(C)=O)C1=C/C(=N\S(=O)(=O)c2ccc(C)cc2)c2ccccc2C1=O (stereo unspecified)	-5%	?	-11	?	-1	.
O=C(CN(C(=O)CCC(=O)Nc1nccs1)c1cccc(C(F)(F)F)c1)NCC1CCCO1 (stereo unspecified)	3%	3%	-7	-6%	-4	12%
C/C(=N\NC(=O)c1ccn(C)n1)c1ccc(NC(=O)c2cccc(F)c2)cc1	3%	112%	170*	?	58*	62%
O=c1[nH]c(/C=C/c2cccc([N+](=O)[O-])c2)c([N+](=O)[O-])c(=O)[nH]1	-8%	?	2	19%	1	?
NC(=O)C1CCN(c2oc(-c3ccccc3)nc2S(=O)(=O)c2ccc(Br)cc2)CC1	-4%	?	-8	3%	10	?
O=C(O)c1cc(-c2ccccc2)on1	-2%	-13%	5	-4%	-5	.
CCc1nn(CC(=O)N2CC(C)CC(C)C2)c(=O)c2cccn12 (stereo unspecified)	-1%	48%	-6	9%	1	19%
CCC(=O)N1CCc2cc(Br)c(S(=O)(=O)CCC(=O)NCCc3ccccc3)cc21	-8%	.	.	23%	.	.
